Menin MLL FP FL: qHTS Assay for Inhibitors Targeting the Menin-MLL Interaction in MLL Related Leukemias: Competition With Fluorescein Labeled MLL-derived Peptide. Fluorescence polarization, fluorescein-MLL peptide displacement from menin. FP activity change, % at 61.4 µM. 290,000 tested, under 10 active; active = well fitted curve in the direction sought with a large enough effect in the polarisation, not every such curve was filed as active; inconclusive = small, poorly fitted or top-dose-only effect, or effect the other way, or a change in a side signal; inactive = no such curve, though single readings can be large or run the other way; the % refers to the polarisation; note: % of control where 0% means no effect
Menin-MLL TR inh: qHTS Assay for Inhibitors Targeting the Menin-MLL Interaction in MLL Related Leukemias: Competition With Texas Red Labeled MLL-derived Mutant Peptide | O00255 | Menin + Texas Red MLL mutant peptide, fluorescence polarization | Potency, µM (doses to about 61.6 µM), for inactives: at the top dose FP activity change, negative = inhibition, usual class: inhibitors | 270,000 compounds, 0.23% hits | AID 1768, 2009; active = well fitted inhibition curve with a large enough effect in the polarisation, with a control signal flat, not every such curve was filed as active; inconclusive = small, poorly fitted or top-dose-only effect, or effect the other way, or a change in a side signal; inactive = no such curve, though single readings can be large or run the other way; the % refers to the polarisation; note: potency is the fitted concentration of half-maximal effect; % of control where 0% means no effect
MLL CXXC-DNA inh: qHTS Fluorescence Polarization Assay for Inhibitors of MLL CXXC domain - DNA interaction; MLL-CXXC / FITC-HOXA9 DNA fluorescence polarization; 290,000 compounds, 0.037% hits; Potency, µM (doses to about 115 µM), without a hit: top-dose activity change, negative = inhibition, hits mostly inhibitors; active = well fitted inhibition curve with a large enough effect in the polarisation, with a control signal flat, not every such curve was filed as active; inconclusive = small, poorly fitted or top-dose-only effect, or effect the other way, or a change in a side signal; inactive = no such curve, though single readings can be large or run the other way; the % refers to the polarisation; note: potency is the fitted concentration of half-maximal effect
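Steps: dispense CXXC domain solution (7 uM) → pin compounds or unlabeled HOX-A9 DNA control → 5 min ambient → add FLSN-HOX-A9 solution (50 nM) → spin → 30 min ambient → fluorescence polarization. Tris pH 7.5/NaCl/DTT/BSA buffer.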
p53 reactivator: qHTS assay for re-activators of p53 using a Luc reporter | H1299 p53-A138V BP100-luciferase reporter, luminescence, 24 h | Potency, µM (highest dose often 92.2 µM), for the others: at the top dose activity change, positive = activation, actives largely listed as activators | 320,000 compounds, 0.063% hits | AID 504706, 2011; active = well fitted activation curve with a large enough effect; inconclusive = small, poorly fitted or top-dose-only effect; inactive = no such curve, though single readings can be large or run the other way; note: potency is the fitted concentration of half-maximal effect; % of control where 0% means no effect; nearly all actives have a fitted effect of over 45% in size
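p53-null H1299 cells stably carrying temperature-sensitive p53-A138V and a BP100-luciferase reporter were pinned with compounds (4-point, 1:5 series) and held 24 hrs at 37 deg C. Luminescence was read 10 min after detection reagent.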
ClpP mod: qHTS Assay for Activators of ClpP; ATP-dependent Clp protease proteolytic subunit (Bacillus subtilis (strain 168)), P80244; 340,000 compounds, 1.9% hits; purified B. subtilis ClpP, FRET peptide cleavage, 20 min; Potency, µM (titrated, usually from 57.5 µM), inactives show at the top dose activity change, negative = active; active = well fitted falling curve with a large enough effect; inconclusive = small, poorly fitted or top-dose-only effect; inactive = no such curve, though single readings can be large or run the other way; note: potency is the fitted concentration of half-maximal effect; the source files actives as falling curves though it sought activators and does not explain the sign; nearly all actives have a fitted effect of over 65% in size
Target sequence (P80244 whole entry, looked up): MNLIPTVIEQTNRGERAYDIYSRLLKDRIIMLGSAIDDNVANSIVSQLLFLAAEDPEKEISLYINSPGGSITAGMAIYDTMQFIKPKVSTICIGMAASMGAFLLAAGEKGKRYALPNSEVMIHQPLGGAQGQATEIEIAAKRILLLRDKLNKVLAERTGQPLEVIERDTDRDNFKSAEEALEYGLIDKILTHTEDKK
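Buffer: 100 mM Tris/HCl pH8, 100 mM KCl, 0.05% low protease BSA, 2.5% glycerol, 0.01% Tween-20. ClpP 10 microg/mL final; 20 min RT; delta FRET normalized to ADEP and DMSO controls.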
* = called active by the depositor; u = inconclusive; x = no result given; [ ] = another dose, or the depositor's remark. The sample as a whole holds a higher share of hits than the screen did.

SMILES	Menin MLL FP FL	Menin-MLL TR inh	MLL CXXC-DNA inh	p53 reactivator	ClpP mod
COc1ccc(/C=C/C(=O)NC(=S)N2CCN(c3ccccn3)CC2)cc1OC	-3	-10%	-8%	-1%	7%
O=C(O)CCc1ccc(-c2ccc(Br)cc2)n1CC(=O)O	7	-8%	15%	13%	-9%
Cc1ccc(O)c(Nc2c3ccccc3nc3ccccc23)c1	-12	13µM*	30%	11%	-2%
C/C=C(\C)C(=O)OC1c2c(ccc3ccc(=O)oc23)OC(C)(C)C1OC(C)=O (stereo not given)	3	-17%	-1%	-1%	32µM*
O=C(O[C@H]1CN2CCC1CC2)N1CCc2ccccc2[C@@H]1c1ccccc1	-2	-6%	-7%	x	x
COc1ccc2nc(COC(=O)c3ccco3)c(C(C)=O)[n+]([O-])c2c1	0	11%	5%	6%	3%
COc1cc2c(cc1OC)C1=NC(=O)CN1C(SCc1ccccc1C)=N2	5	x	-4%	1%	18µM*
CS(=O)(=O)N1CCCCC1CCN1CCCCC1 (stereo not given)	x	x	x	x	28µM*
COc1cc2c(NC3CCN(C)CC3)nc(N3CCCCC3)nc2cc1OCCOCCN1CCCC1	x	x	x	x	4%
CCNC(=O)COC(=O)c1ccc(-c2nc3ccccc3s2)s1	-2	9%	2%	-7%	5%
CCOC(=O)C1CCN(C(=O)C2CCN(S(=O)(=O)c3c(C)noc3/C=C/c3ccc(C)cc3)CC2)CC1	x	x	x	x	-25%
O=[N+]([O-])c1ccc(/C=C/c2ccnc3ccccc23)c([N+](=O)[O-])c1	x	x	x	x	1%
COC(=O)c1ccc(COc2ccc3c(C)c(C)c(=O)oc3c2)o1	3	-17%	7%	u	2.8µM*
COc1ccc(C2Nc3ccccc3C(=O)N2Cc2ccccc2)cc1CSc1ccccn1 (stereo not given)	1	-2%	-3%	-3%	14µM*
Brc1c(CSc2nc3ccccc3s2)nc2ncccn12	5	-6%	10%	u	28µM*
Cc1nn(C(C)(C)C)c(OC(=O)c2ccc3c(c2)OCO3)c1Sc1ccccc1	1	4%	10%	1%	32µM*
Cc1ccc(-c2[nH]c(-c3ccc(C(=O)O)cc3)nc2-c2ccccc2)cc1	6	u	3%	-9%	-3%
COc1ccc(CN(Cc2ccccc2)C(=O)c2ccno2)cc1COc1ccc(NC(C)=O)cc1	x	x	x	x	-1%
O=C(Nc1ccc(Cl)cc1)Nc1nnc(CSCc2ccccc2)s1	-2	-29%	5%	18%	18µM*
Cc1c(-c2c(C#N)c(N)nc3c2CCCCCC3)cnn1C	-2	21%	6%	1%	13µM*
CCc1nnc(NC(=O)CCC(=O)N2CCN(Cc3ccccc3)CC2)s1	-1	-18%	0%	-2%	-1%
COc1ccc(NC(=O)c2ccc(C(=O)Nc3ccc(OC)cc3OC)cc2)c(OC)c1	-8	5%	11%	-3%	x
Nc1c(Cl)cc(Cl)cc1C(=O)OCC(=O)N1CCCC1	0	-4%	9%	-4%	22µM*
CC(=O)O[C@@H]1C(CO[Si](C)(C)C(C)(C)C)=C(Br)C(=O)[C@@H]2O[C@]12C	-4	-4%	x	x	x
Cc1ccc(S(=O)(=O)N2CCCCC2)cc1C(=O)N1CCN(c2ccccn2)CC1	0	-19%	-2%	-2%	28µM*
O=S(=O)(c1ccc(Cl)c(NC(=S)Nc2cccc(O)c2)c1)N1CCOCC1	2	11%	2%	6%	-2%
CC(OC(=O)c1snc(C(=O)NC2CCCCC2)c1N)C(=O)NC(C)(C)C (stereo not given)	2	-29%	-4%	-1%	28µM*

Assay outcomes deposited in PubChem BioAssay by National Center for Advancing Translational Sciences (NCATS).
